Hits are enriched below; roughly 7.3% of the tested compounds scored in any of these assays.
AmpC detergent: inhibitors of E. coli AmpC beta-lactamase with detergent; AmpC hydrolysis of nitrocefin, absorbance 480 nm, 0.01% Triton; actives 0.041% (n = 370,000); AID 485294; Potency, µM (titrated, usually from 114 µM), actives largely listed as inhibitors; further: nearly all actives have a fitted effect of over 25% in size
Target sequence (P00811 whole entry, looked up): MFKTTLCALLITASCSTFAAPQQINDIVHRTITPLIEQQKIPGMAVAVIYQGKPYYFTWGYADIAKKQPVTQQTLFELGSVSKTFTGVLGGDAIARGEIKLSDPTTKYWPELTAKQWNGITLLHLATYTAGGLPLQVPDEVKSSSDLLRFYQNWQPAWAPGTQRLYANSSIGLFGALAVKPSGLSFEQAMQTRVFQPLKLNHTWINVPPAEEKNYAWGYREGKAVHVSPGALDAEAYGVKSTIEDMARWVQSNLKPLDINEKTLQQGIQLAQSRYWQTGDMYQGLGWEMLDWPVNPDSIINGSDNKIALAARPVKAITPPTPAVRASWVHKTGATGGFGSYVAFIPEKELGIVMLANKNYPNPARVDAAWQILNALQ
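20 mM phosphate pH 7.0 + 0.01% (detergent screen) or 0.0001% Triton X-100; 5.3 nM AmpC reagent; cpd preinc 15 min RT; nitrocefin (800 uM stock) to start; A480 q20 s × 4 min; Activity was normalised to no-enzyme and no-compound control wells.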
HCV inh: inhibitors of hepatitis C virus infection; Huh7.5.1 HCVcc-Cre infection, luciferase reporter, 44 h; Potency, µM (doses to about 41.8 µM), actives largely listed as inhibitors; AID 651820; actives 3.4% (n = 340,000)
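Reporter virus HCVcc-Cre (~0.5 moi) infects cells exposed to compound; seeding density 1,000 cells/well with 4 h settling beforehand. Luminescence, 15 sec read, taken 44 h post-infection following a 15 min RT substrate incubation.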
FMDV antiviral: foot and mouth disease virus antiviral activity; AID 1159524; FMDV antiviral cell-based qHTS; Potency, µM (highest dose often 57.9 µM), actives largely listed as inhibitors; actives 1.2% (n = 410,000); calls by dose curve; tested in HEK293T cells; further: read-out not given here; nearly all actives have a fitted effect of over 45% in size
AmpC no deterg: inhibitors of E. coli AmpC beta-lactamase without detergent. AmpC nitrocefin hydrolysis, absorbance 480 nm, 0.0001% Triton. actives 0.52% (n = 330,000). Potency, µM (series often up to 57.1 µM), usual class: inhibitors. P00811; further: nearly all actives have a fitted effect of over 20% in size
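20 mM phosphate pH 7.0 + 0.01% (detergent screen) or 0.0001% Triton X-100; 5.3 nM AmpC reagent; cpd preinc 15 min RT; nitrocefin (800 uM stock) to start; A480 q20 s × 4 min; Activity was normalised to no-enzyme and no-compound control wells.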
HCMV inh: blocks human cytomegalovirus replication; HFF cells, HCMV-luciferase reporter, 72 h; hits give low values; activity change, negative = inhibition, % at 57.5 µM; actives 4.5% (n = 410,000); AID 1259415; in the data active means activity change below about -60%; inconclusive means no clear call, values can overlap the other calls; inactive means above about -39%
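Inhibition of viral replication was scored as loss of reporter luminescence in HFFs infected with HCMV-luciferase (MOI 1 PFU/cell) for 72 h; compounds tested at 2 doses, normalized to buffer and Salinomycin controls.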
A number is an active result; 0 = inactive; ? = inconclusive; - = not tested or not shown; + = active, no number. Unless noted, the call rests on the fitted dose curve; in most records, active means well fitted curve in the direction sought with a large enough effect; inconclusive means small, poorly fitted or top-dose-only effect, or another doubt; inactive means no such curve, though single readings can be large; an effect the other way counts as inactive or inconclusive.

SMILES | AmpC detergent | HCV inh | FMDV antiviral | AmpC no deterg | HCMV inh
CCN1C(=O)[C@H]2[C@@H](c3ccc(-c4ccc(F)cc4)c(OC)c3)N[C@@](CC(C)C)(C(=O)OC)[C@H]2C1=O | 0 | 0 | - | 0 | 0
CC(=O)c1ccc(NS(=O)(=O)c2ccc(C)cc2)cc1 | 0 | 0 | 0 | 0 | 0
COc1ccc(CNC(=O)CSc2ncc3c(n2)-c2ccc(Cl)cc2N(Cc2ccc(F)cc2)S3(=O)=O)cc1OC | 0 | - | ? | - | 0
COc1ccc(-c2c(-c3ccc(O)cc3O)n[nH]c2C(F)(F)F)cc1 | 0 | ? | 0 | 0 | 0
C=CCN(c1ccccc1OC)S(=O)(=O)c1cccc(C(=O)OCC(=O)c2c(N)n(C)c(=O)n(C)c2=O)c1 | - | ? | 40µM | - | -70
Cc1cccc(CC(=O)NCc2nc3cccnc3n2Cc2ccc(F)cc2)c1 | 0 | - | 0 | - | -63.3
COc1ccccc1NC(=O)CSc1oc(-c2ccccc2)nc1S(=O)(=O)c1ccc(C)cc1 | 0 | - | 0 | - | 0
CSc1ccccc1NC(=O)CN(C)Cc1c(O)ccc2ccccc12 | 0 | 0 | 0 | 0 | 0
COC(=O)c1cn(C(=O)c2ccc(F)cc2)c2ccccc12 | 0 | 0 | 0 | 0 | 0
CS(=O)(=O)N(CC(=O)Nc1ccc2c(c1)OCO2)Cc1ccccc1 | 0 | 0 | - | ? | 0
CCCN1C(=O)CC[C@@H](S(=O)(=O)c2ccccc2)[C@@H]1c1ccccc1 | - | - | - | - | 0
O=C(Nc1ccc(Cl)cc1)c1ccc(CN2CCc3ccccc3C2)cc1 | 0 | 1.6µM | 0 | 0 | 0
CCOc1ccc(S(=O)(=O)N(CC(=O)N/N=C/c2ccc(-c3ccc([N+](=O)[O-])cc3)o2)c2ccccc2)cc1 | 0 | ? | 0 | 12.6µM | 0
O=C(NCCc1ccccc1)c1ccc(CSc2nc3ccncc3n2Cc2ccc(F)cc2)cc1 | 0 | - | 0 | - | 0
Cc1ccc(C)c(N(CC(=O)N/N=C/c2ccc(-c3ccc([N+](=O)[O-])cc3)o2)S(=O)(=O)c2ccccc2)c1 | 0 | 0 | 0 | 0 | 0
N#CC1=C(N)C(C#N)(C#N)[C@H](c2c(F)cccc2F)[C@H]2CC3(CC=C12)OCCO3 | ? | 0 | ? | 0 | -106.7
COc1ccc(CCNc2ccc(S(=O)(=O)N3CCCC3)cc2[N+](=O)[O-])cc1 | 0 | ? | ? | 0 | -62
CCN(Cc1ccc(OC)c(F)c1)C(=O)/C=C/c1ccc(S(=O)(=O)N2CCOCC2)cc1 | 0 | ? | 0 | 0 | 0
C=CCN(c1ccccc1Cl)S(=O)(=O)c1cccc(C(=O)OCC(=O)N(C)C2CCS(=O)(=O)C2)c1 (stereo unspecified) | 0 | 3.5µM | 0 | 0 | 0
Cc1ccc(-c2nc3nc(C)cc(Nc4ccccc4O)n3n2)cc1 | ? | - | 0 | - | ?
COc1ccc(/C=N\NC(=O)c2cc(O)c(O)c(O)c2)cc1COc1ccc(C(=O)OCC(C)C)cc1 | 0 | 5.6µM | 0 | 10µM | 0
COc1ccc(CCNC(=O)c2cccc(S(=O)(=O)N3CCCCC3)c2)cc1 | 0 | ? | 0 | 0 | -66
COc1ccccc1-c1c(-c2ccc(O)cc2O)n[nH]c1C(F)(F)F | 0 | ? | 15.8µM | 0 | +
CCCSc1nc2sc3c(c2c(=O)n1-c1ccccc1)CCC(C)C3 (stereo unspecified) | 0 | - | 0 | - | 0
COc1ccc(NC(=O)c2ccc(S(=O)(=O)N3CCCCCC3)cc2)c(OC)c1 | 0 | ? | 0 | 0 | 0
SMILES | AmpC detergent | HCV inh | FMDV antiviral | AmpC no deterg | HCMV inh
CCc1nn(C(C)C(=O)Nc2cccc(C)c2C)c(=O)c2cc3occc3n12 (stereo unspecified) | 0 | 11.2µM | 0 | 0 | 0
CCN(CC(=O)NNC(=O)c1ccccc1)Cc1ccc(OC)c(F)c1 | - | 0 | 0 | 0 | 0
COc1ccc(CCNC(=O)c2cc(Nc3cc(C)cc(C)c3)nc3ccccc23)cc1OC | 0 | - | 0 | - | ?
CCCCn1c(N)c(N(CC(C)C)C(=O)CCCc2cccs2)c(=O)[nH]c1=O | 0 | 0 | 0 | 0 | ?
CN(C)CCn1c(=N)n(CC(O)c2ccc(Cl)c(Cl)c2)c2ccccc21 (stereo unspecified) | 0 | 7.08µM | ? | 0 | 0
CC(=O)N1c2ccc(S(=O)(=O)NCC3CCC(C(=O)Nc4cccc(C)n4)CC3)cc2CC1C (stereo unspecified) | 0 | ? | 22.4µM | 0 | -71.2
C[C@@]12CCCO[C@@]13C=CC(=O)C=C3CCC2 | - | - | - | - | 0
Oc1ccc(-c2n[nH]c(=S)n2-c2ccc3c(c2)OCCO3)c(O)c1 | 0 | 0 | 2µM | 0 | -101.1
Cc1cccc(Cn2c(SCc3ccc(C(=O)NC4CCCC4)cc3)nc3cccnc32)c1 | 0 | - | 0 | - | 0
COc1ccc(CCNC(=O)c2ccc(Cl)c(S(=O)(=O)N3CCCC3)c2)cc1 | 0 | 11µM | ? | 0 | -74
COCCNC(=O)C1CCN(C(=O)c2cc3sccc3n2Cc2ccc(F)cc2)CC1 | 0 | ? | 0 | 0 | -
COc1ccccc1C(C)Nc1ccc(S(=O)(=O)N2CCN(C)CC2)cc1[N+](=O)[O-] (stereo unspecified) | 0 | 11µM | 0 | 0 | 0
COc1ccc(/C=N/NS(=O)(=O)c2ccc(F)cc2)cc1COc1cc(F)ccc1[N+](=O)[O-] | 0 | ? | 0 | 0 | -66
Cc1cccc(COc2ncnc3nc[nH]c23)c1 | 0 | 3.98µM | 0 | 0 | 0
Cc1nc2ccccn2c1-c1csc(Nc2cccc(C(=O)O)c2)n1 | 0 | 0 | 0 | 0 | ?
Nc1ncnc2c1ncn2[C@@H]1O[C@H](CNCc2ccc(-c3cc(C(F)(F)F)ccc3Cl)o2)[C@@H](O)[C@H]1O | - | 35.5µM | 0 | 0 | 0
CCCCCCn1cc(CN2CC(N(C)CC)CS2(=O)=O)nn1 (stereo unspecified) | - | - | 0 | - | 0
CC(C)CCNc1nc(Nc2ccccc2)c2cnn(C)c2n1 | ? | - | 0 | - | 0
COc1cc(OC)c(N(C)S(=O)(=O)c2cccc(C(=O)Nc3nnc(C4CC4)s3)c2)cc1Cl | 0 | 0 | 0 | 0 | 0
O=C(CCl)Nc1ccc2c(c1)OCO2 | 0 | ? | ? | 0 | -61
COc1ccc(C(=O)N/N=C/c2ccc(OC)c(COc3ccccc3)c2)cc1 | 0 | ? | 0 | 0 | 0
